Some test systems named below: HCT-15 colon; HT29 colon; SNB-75 CNS; SNB-19 CNS; PC-3 prostate; SK-MEL-5 melanoma; UACC-62 melanoma; LOX IMVI melanoma; SK-MEL-28 melanoma; U251 CNS.
Common to all, as to experiment: NCI-60 one-dose screen, 48 h (100 = growth as untreated, 0 = no growth, -100 = all killed)
What all share (settings): 10 µM unless noted

“And” between values parts separate entries of the source, which are not always exact repeats. Equal values may be shown once. About 83,000 compounds went through this panel and 20% of them were active in at least one assay; those are over-represented in the sample as a whole.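 For each line, cells grew in 96-well plates with the test compound present at a single concentration for 48 hours.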 The source made the active and inactive calls. How the source made its calls: active means growth percent below 10; inactive means the rest.

In the case of `COC(=O)c1nc(=S)[nH]c(C(=O)OC)c1C(=O)c1ccccn1`, the growth was 16.8% (inactive) in the assay on HCT-15 colon; 34.5% (inactive) in the assay on HT29 colon; 57.2% (inactive) in the assay on SNB-75 CNS; 43.1% (inactive) in the assay on SNB-19 CNS; 31.1% (inactive) in the assay on PC-3 prostate; -26.2% (active) in the assay on SK-MEL-5 melanoma. For the same compound, the growth with UACC-62 melanoma was 11.9% (inactive); in the assay on LOX IMVI melanoma, 10.2% (inactive); with SK-MEL-28 melanoma it was 38.1% (inactive).
As to `CCC(c1cccc(O)c1)C(CC)c1cccc(O)c1` (stereo not given), the growth is 49% (inactive) in the assay on HCT-15 colon; 42% (inactive) with HT29 colon; 42.7% (inactive) in the assay with SNB-75 CNS; 71.2% (inactive) in the assay on SNB-19 CNS; 56.4% (inactive) in the assay with PC-3 prostate; 32.3% (inactive) in the assay with SK-MEL-5 melanoma. In addition, the growth in the assay on UACC-62 melanoma was 30.1% (inactive); with SK-MEL-28 melanoma it was 63.2% (inactive).
For `Cc1ccc(NS(=O)(=O)c2ccc(C)cc2)cc1`, the growth in the assay with HCT-15 colon was 101% (inactive) and 104% (inactive); in the assay with HT29 colon it was 101% (inactive) and 90.4% (inactive); in the assay on SNB-75 CNS, 87.7% (inactive) and 102% (inactive); in the assay on SNB-19 CNS, 106% (inactive) and 102% (inactive); with PC-3 prostate it was 97.7% (inactive) and 94% (inactive); with SK-MEL-5 melanoma it was 97.8% (inactive) and 95.3% (inactive). The growth was 91% (inactive) and 99.2% (inactive) in the assay on UACC-62 melanoma; 99.2% (inactive) and 96% (inactive) in the assay with LOX IMVI melanoma; 116% (inactive) and 110% (inactive) with SK-MEL-28 melanoma.
Turning to `COc1ccc2nc3cc(Cl)ccc3c(NCCNc3c4ccc(Cl)cc4nc4ccc(OC)cc34)c2c1`, the growth in the assay with HCT-15 colon is -65.9% (active); with HT29 colon, -65.7% (active); in the assay with SNB-75 CNS it was -86.8% (active); in the assay with SNB-19 CNS it was -87.7% (active); in the assay with U251 CNS, -84% (active); with PC-3 prostate, -63% (active). Also, the figures for the growth in the assay with SK-MEL-5 melanoma, in the assay with UACC-62 melanoma and in the assay with SK-MEL-28 melanoma were -96.5% (active), -88.4% (active) and -86.4% (active), respectively.
For `S=C(N/N=C/c1ccccn1)Nc1ccccn1`, the growth in the assay with HCT-15 colon was 23.8% (inactive); with HT29 colon, 10.4% (inactive); in the assay on SNB-75 CNS, 46.1% (inactive); with SNB-19 CNS it was 50.5% (inactive); in the assay with PC-3 prostate, 33.4% (inactive); with SK-MEL-5 melanoma it was -22.2% (active). Further, the growth in the assay with UACC-62 melanoma was 1.53% (active); in the assay on LOX IMVI melanoma, 5.96% (active); with SK-MEL-28 melanoma, 21.5% (inactive).
Turning to `Nc1nc(N)c2nc(CNc3ccc(C(=O)NC(CCC(=O)O)C(=O)O)cc3)cnc2n1` (stereo not given), the growth with HCT-15 colon is 27% (inactive) and 26% (inactive); in the assay with HT29 colon, 32.5% (inactive) and 18.5% (inactive); with SNB-75 CNS, 64.3% (inactive) and 41.4% (inactive); with SNB-19 CNS it was 51% (inactive) and 44.4% (inactive); in the assay on PC-3 prostate, 43.3% (inactive) and 26.6% (inactive); in the assay on SK-MEL-5 melanoma, 24.6% (inactive) and 23.9% (inactive). The growth in the assay with UACC-62 melanoma is 25.3% (inactive) and 24.3% (inactive); in the assay with LOX IMVI melanoma, 12% (inactive) and 13.1% (inactive); in the assay with SK-MEL-28 melanoma it was 67% (inactive) and 96.9% (inactive).
In the case of `Cc1ccc(C(=Nc2ccccc2)N=P(c2ccccc2)(c2ccccc2)c2ccccc2)cc1`, the growth was 2.78% (active) with HCT-15 colon; 2.74% (active) with HT29 colon; 15.6% (inactive) in the assay on SNB-75 CNS; -15.8% (active) in the assay on SNB-19 CNS; -7.18% (active) in the assay on U251 CNS; -31.5% (active) in the assay with PC-3 prostate. For the same compound, the growth was -96.6% (active) in the assay on SK-MEL-5 melanoma, -78.5% (active) in the assay with UACC-62 melanoma and -48.6% (active) in the assay with SK-MEL-28 melanoma.
With `O[C@H]1[C@H]2c3cc4c(cc3CN3CCC(=C[C@@H]1O)[C@H]23)OCO4`, the growth in the assay on HCT-15 colon was 21.6% (inactive); with HT29 colon it was 18.5% (inactive); in the assay on SNB-75 CNS, 23% (inactive); in the assay on SNB-19 CNS, 28.9% (inactive); in the assay on U251 CNS, 22.5% (inactive); in the assay on PC-3 prostate it was 34.2% (inactive). In addition, the growth in the assay on SK-MEL-5 melanoma was 14.2% (inactive); in the assay with UACC-62 melanoma, 62% (inactive); in the assay on SK-MEL-28 melanoma, 20.7% (inactive).
For the compound `Cc1cc(N)c2ccccc2[n+]1CCCCCCCCCC[n+]1c(C)cc(N)c2ccccc21`, the growth in the assay on HCT-15 colon is 26.2% (inactive) and 42.4% (inactive); in the assay with HT29 colon, 2.09% (active) and -13.8% (active); with SNB-75 CNS it was 21.3% (inactive) and -8.96% (active); with SNB-19 CNS, 21.3% (inactive) and 12.5% (inactive); with U251 CNS it was -51.1% (active) and 15.5% (inactive); with PC-3 prostate, 8% (active) and 14.1% (inactive). Moreover, the growth in the assay on SK-MEL-5 melanoma was -57.8% (active) and -99.9% (active); with UACC-62 melanoma it was -66.5% (active) and 1.93% (active); in the assay with SK-MEL-28 melanoma it was -26.4% (active).
Turning to `COC(=O)[C@@]12OC[C@]34[C@H]([C@@H](O)[C@@H]1O)[C@@]1(C)[C@H](O)C(=O)C=C(C)[C@@H]1C[C@H]3OC(=O)C(OC(C)=O)[C@@H]24` (stereo not given in full), the growth in the assay on HCT-15 colon is -27.3% (active); with HT29 colon, 6.8% (active); in the assay with SNB-75 CNS it was -80.1% (active); in the assay with SNB-19 CNS it was -18.8% (active); in the assay on PC-3 prostate it was -51% (active); in the assay on SK-MEL-5 melanoma it was -76.9% (active). Besides, the growth is -88.8% (active) with UACC-62 melanoma, -84.1% (active) in the assay with LOX IMVI melanoma and -51.5% (active) in the assay on SK-MEL-28 melanoma.
Regarding `O=C(Oc1cccc2cccnc12)c1ccccc1`, the growth is 77.6% (inactive) and 101% (inactive) in the assay with HCT-15 colon; 87.1% (inactive) and 99.8% (inactive) in the assay with HT29 colon; 85.4% (inactive) and 96.2% (inactive) in the assay with SNB-75 CNS; 93.7% (inactive) and 108% (inactive) in the assay with SNB-19 CNS; 82.8% (inactive) and 113% (inactive) in the assay on U251 CNS; 81.1% (inactive) and 93.8% (inactive) in the assay on PC-3 prostate. Also, the growth with SK-MEL-5 melanoma is 105% (inactive) and 100% (inactive); in the assay with UACC-62 melanoma, 97.6% (inactive) and 106% (inactive); in the assay with SK-MEL-28 melanoma, 82.4% (inactive) and 103% (inactive).
Take `CCCCCCCCCCCCCCCCOP(=O)([O-])OCC[N+](C)(C)C`: the growth was 1.44% (active) with HCT-15 colon; -14% (active) in the assay on HT29 colon; 44.2% (inactive) in the assay with SNB-75 CNS; -13.3% (active) in the assay on SNB-19 CNS; 8.3% (active) with U251 CNS; -22.1% (active) in the assay on PC-3 prostate. Besides, the growth is 59.1% (inactive) with SK-MEL-5 melanoma, 37.6% (inactive) in the assay on UACC-62 melanoma and 98.3% (inactive) in the assay with SK-MEL-28 melanoma.
Turning to `CN=C(N)N/N=C(\C)c1ccc2c(c1)Cc1cc(/C(C)=N/NC(N)=NC)ccc1-2`, the growth in the assay on HCT-15 colon is 2.4% (active); in the assay with HT29 colon, -49.7% (active); in the assay with SNB-75 CNS it was -46.5% (active); in the assay with SNB-19 CNS, -43.6% (active); in the assay with PC-3 prostate, 15.9% (inactive); in the assay with SK-MEL-5 melanoma, -89.9% (active). For the same compound, the growth in the assay with UACC-62 melanoma is -78.3% (active); with SK-MEL-28 melanoma, -64.7% (active).

The values above are taken from PubChem BioAssay (NCI).
